# Reference: the supplement of paper PMC3334620
# The full ranking holds about 33,000 sequences; the median of “E-score (-0.5 to 0.5)” is about -8e-05, and the highest 2% start at about 0.23. This excerpt belongs to a sample that is enriched for the highest values.
# Molecular target: T1, Nrg2 (UniProt P38082)
# T1 sequence: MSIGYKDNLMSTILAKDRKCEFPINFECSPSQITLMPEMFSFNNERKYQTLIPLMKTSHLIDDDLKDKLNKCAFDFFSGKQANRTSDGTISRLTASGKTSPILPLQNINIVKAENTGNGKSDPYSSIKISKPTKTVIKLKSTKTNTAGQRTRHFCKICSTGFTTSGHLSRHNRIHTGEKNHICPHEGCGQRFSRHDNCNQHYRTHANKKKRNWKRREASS
# Test: PBM E-score (8-mer binding enrichment) (E-score (-0.5 to 0.5)); higher = stronger / more preferred TF binding
# Details: protein concentration: 100 nM; construct: GST-full length
# Method: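 Universal 'all 10-mer' protein binding microarrays (Agilent AMADID 015681) probed with GST-tagged S. cerevisiae TFs (full-length or DBD) made by in vitro transcription/translation (PURExpress), about 100-200 nM. Bound TF was detected with fluorescent anti-GST. Each ungapped 8-mer (which stands for itself and its reverse complement) is scored by the PBM enrichment score (E-score), a modified Wilcoxon-Mann-Whitney statistic from -0.5 to +0.5, computed with the Universal PBM Analysis Suite. Scale: above 0.35 generally sequence-specific binding.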
row,Sequence,PBM E-score
1,CACCTGTC,0.0208
2,ATATCGCA,-0.0927
3,CTCTGCTC,-0.0804
4,ATCCAGGG,0.349
5,GGGACGAA,0.0439
6,CTAGATGA,-0.0603
7,GACTCTCA,-0.0326
8,AGATCAAC,0.07
9,GAGACTAA,-0.027
10,AGAATACC,0.191
11,CCGCGGGA,0.284
12,AAAGGAGG,-0.252
13,CGGCGCGC,0.256
14,CTCGATAC,0.245
15,GGATAAAC,0.133
16,CATGGGGA,0.135
17,CGATTATA,0.138
18,AGTGTATG,0.0501
19,ATCGCGCG,0.241
20,AAAACCAT,0.137
21,ATAAATAC,0.283
22,GGGTAGGA,-0.0916
23,AAATTGCT,-0.0593
24,AAGGTAGG,0.00624
25,ACTACGTA,0.0132

row,Sequence,PBM E-score
1,AACTCGGT,-0.00163
2,TAACCCAA,-0.00379
3,AACCCTTA,0.235
4,GAATATTC,0.24
5,ATAAAAAT,0.122
6,AACAATAC,0.202
7,AAGATCGT,0.0712
8,ATTATTTA,0.173
9,CGGCCATA,-0.123
10,AACCCATA,0.24
11,AGGAGCAC,0.0739
12,AAAAGGGC,0.12
13,CCGAACAA,0.0547
14,CCTCGAGA,0.156
15,TAACACTA,0.248
16,GGTCTCGA,0.0782
17,ACTCAATC,0.0391
18,AATATGGA,0.0669
19,AGATCTAT,-0.0448
20,GCAGCGTA,-0.128
21,GTAAGCCA,-0.113
22,AATGGGGA,0.0109
23,AAGCTATC,0.153
24,CAAAAAAC,0.079
25,ACCAAGTG,-0.0903

row,Sequence,PBM E-score
1,ACCCACCC,0.243
2,TACACGAA,0.18
3,ACATAATC,0.193
4,GCATTAAA,0.136
5,AACAATCT,0.0946
6,CACCGCAA,0.233
7,GTCTTTTA,-0.195
8,AATCGAGG,0.248
9,AAGGAAAG,-0.137
10,CGCAACTC,0.147
11,AGACCCAC,0.0598
12,ATTCGTCG,-0.00164
13,AGCCCTGA,0.0189
14,AGCGCACT,-0.0126
15,GAACCCAA,0.0482
16,ATCGAAGA,0.193
17,ATGTATTA,-0.041
18,GAGAGAAC,-0.0345
19,CGTCAGGA,-0.112
20,CCGAATTA,-0.00177
21,AATATTAT,0.219
22,AATTTCAA,-0.0693
23,ACGAGGGC,0.0428
24,CCCGAACG,-0.0859
25,CGGTTTGC,-0.0375

row,Sequence,PBM E-score
1,CAGGGTCG,0.264
2,GCGGACAA,0.15
3,TCGAACAA,0.259
4,AAAAGTCG,0.0204
5,AATACTAC,0.0385
6,CCGCAGAG,-0.193
7,CTAGTCGA,-0.0659
8,GAACAAAC,0.323
9,CCATAGGG,0.00266
10,AGGGGCAT,0.00378
11,CCTCTCTA,-0.294
12,CGCCCGAG,0.117
13,ATTTCCCC,0.153
14,CATGTAGG,0.092
15,GGAAATCA,-0.049
16,ATGCTCCA,0.0544
17,ACGGAAGC,-0.0173
18,ATTTATCC,0.247
19,CCGGCGAA,0.0927
20,AAGGGTGT,0.0853
21,AAGAATCC,0.0617
22,ATCATAGG,-0.0259
23,ACCCCGGG,-0.056
24,GAATATTA,0.232
25,CTTCGAAC,0.108

row,Sequence,PBM E-score
1,AATGGCAT,0.26
2,AACTACTC,0.184
3,ATGGGGTA,0.127
4,TCATAAAA,-0.032
5,CCATTCAC,0.0939
6,ATTGAGAA,0.232
7,CGGTCGAC,-0.0395
8,CACGATAC,-0.129
9,AATATAAT,0.0957
10,ATGTGAGG,-0.0251
11,GATGAAAA,0.0467
12,GCCCTGAC,-0.00086
13,AGGGTCCG,0.374
14,AGCAAGGG,0.261
15,CGCATGCA,0.246
16,ATGATCTA,0.236
17,TCAATACA,0.0827
18,GCTGAAAC,-0.139
19,AAATCGCC,0.00869
20,ATGCTCGG,0.117
21,AATCGATC,0.0541
22,CATTAGAA,0.0605
23,AACTGCAG,-0.0636
24,ATAGGACA,-0.118
25,GACCAAGA,0.0552

row,Sequence,PBM E-score
1,ACCCGCGA,0.174
2,GAGGCCTC,-0.327
3,GATACACC,0.0324
4,AAACAATG,0.0814
5,GGGACAAA,0.11
6,CAGACCTG,-0.119
7,ACAACGGA,0.242
8,AACCTTAC,0.108
9,AAGGACCT,0.0061
10,AAGTATGA,0.0335
11,AACGGCGT,-0.11
12,CAGATGGC,-0.107
13,ACTAGTAT,0.246
14,TCGGTCAA,0.0158
15,AAACTAGA,-0.0323
16,CTTACTAA,0.0213
17,CAGACCAA,0.0347
18,CAGTTGGA,-0.00944
19,ACTCAGGA,-0.067
20,GTGGAATA,-0.013
21,AAATTCGG,0.205
22,GACAGTGA,0.0197
23,CGCAGAAA,0.0592
24,AACCCCAG,0.237
25,ATAGTAGG,0.0354

row,Sequence,PBM E-score
1,AAGTATTA,0.129
2,ACCCTCCT,-0.14
3,ACAGGGAC,0.339
4,AACGGTCT,-0.127
5,CGAGCTAC,0.124
6,CGCGGGGC,0.0564
7,CGGGTCGC,-0.0689
8,ATAAATAG,0.0238
9,GTAACTAC,0.0907
10,AGCATGCA,0.00231
11,AAGACCCT,0.291
12,ATACTGAT,0.225
13,ACGCGATC,0.146
14,TATCCGGA,0.112
15,CCTCTAGC,-0.0815
16,CGCAATAA,0.211
17,CTAGTCAC,-0.122
18,CATCTCTC,0.148
19,TATTAATA,0.152
20,AGCGCGTC,-0.0322
21,ACTTGTAA,-0.0121
22,ATATATTG,-0.0404
23,CCGGGCAC,-0.16
24,TGGTGAAA,-0.0676
25,CCTGCTGA,0.171

row,Sequence,PBM E-score
1,CAGCACGA,0.0405
2,ATTGTTTC,0.256
3,ACGCGCGT,0.17
4,AGACCAAT,-0.00568
5,AATATTCA,0.144
6,AGTATACG,0.0367
7,AGGGCTGA,-0.201
8,GTAAATTA,-0.132
9,ATGGGTTA,0.0918
10,AATACTAG,0.241
11,ACTGTGGA,-0.109
12,CATGGGCA,0.0918
13,CACGCAGG,0.0602
14,AGCGATCG,0.24
15,CTTACCCA,0.0294
16,ATTAGTCG,0.143
17,GAACAGAA,0.0366
18,CTGAGAAC,0.0907
19,ATCCAACG,-0.165
20,AGTAATAG,0.247
21,ACCCTGAA,0.319
22,CTACTGAA,0.029
23,TCGTGAGA,-0.0385
24,GACAGACC,0.0299
25,ACAGAGCA,0.0833

row,Sequence,PBM E-score
1,ACCCGCGG,0.275
2,ACGAGTAA,0.244
3,CCAGATAC,-0.0175
4,GGTAGACC,-0.00427
5,CAGGGTTC,0.387
6,CTTGTTTC,0.0127
7,CGGGTAAG,-0.13
8,CGCGGATC,0.037
9,ACACTAAA,0.271
10,ACTCTAAA,0.101
11,AATCGCAT,0.245
12,CAAAGAAA,0.0775
13,AGTTTGGG,0.0374
14,ACGGTCCG,-0.231
15,GTGCTGTA,-0.0149
16,GCTCTCAA,0.047
17,CCCATGGA,-0.00741
18,AACTAAGT,0.168
19,CGGATAAA,0.234
20,ATGACAAC,0.239
